Source: PubChem BioAssay
MCF10A rerep – DNA re-replication induction in MCF 10a cells; MCF 10A DNA re-replication, Hoechst nuclear intensity, 48 h; Potency, µM (top dose mostly 46.1 µM), most hits filed as activators; 350,000 tested, 2.9% active; AID 624296; further: nearly all actives have a fitted effect of over 50% in size
SW480 rereplic – DNA re-replication induction in SW480 cells. 340,000 tested, 1.8% active. AID 624297. Potency, µM (top dose mostly 46.1 µM), most hits filed as activators. SW480 DNA re-replication, Hoechst DNA content imaging, 48 h; further: nearly all actives have a fitted effect of over 55% in size
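SW480 cells exposed to compounds for 48 hr at 37 C, 5% CO2, then Hoechst-stained 40 min. Nuclear DNA content imaged by fluorescence scanning (405 nm excitation, 500-530 nm emission); re-replication scored as increased high-intensity nuclei.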
KB-V1 cytotox – kills drug-selected multidrug resistant KB-V1 cells | KB-V1 MDR cells viability, CellTiter-Glo, 72 h | Potency, µM (highest dose often 46.1 µM), most hits filed as cytotoxic | 400,000 tested, 3.4% active | AID 1347076; further: nearly all actives have a fitted effect of over 60% in size
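KB-V1, DMEM (no phenol red) + 10% FBS; cpd pin-transferred, titration series; 72 h, 37 degrees C; CellTiter-Glo, luminescence. Data normalized, curve-fit.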
IL1B secr inh – blocks inflammasome-driven IL-1 beta release; THP-1 LPS/ATP IL-1B secretion, AlphaLISA, 16 h; active compounds read low; activity change, % at 57.5 µM; 360,000 tested, 4.7% active; AID 743279; in the data active means activity change below about -50%; inconclusive means mostly about -30% to -49%
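THP-1 cells pretreated 1 hr with compounds (up to 57.5 uM final), then stimulated with LPS (250 ng/mL final) plus ATP (1.25 mM final); secreted IL-1B measured by AlphaLISA after 16 hr, decreased signal indicating inhibition.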
KB-3-1 cytotox – kills parental KB-3-1 adenocarcinoma cells; KB-3-1 viability, CellTiter-Glo ATP luminescence, 72 h; Potency, µM (doses to about 46.1 µM), hits mostly cytotoxic; 400,000 tested, 1.4% active; AID 1347075; further: nearly all actives have a fitted effect of over 60% in size
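Screening of KB-3-1 cells (DMEM, 10% FBS, phenol-red free) ran from lowest to highest compound concentration; after 72 h at 37 °C viability was read luminescently and curves fitted.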
Hits are given with their value; . = inactive; ? = inconclusive; / = no result given. A selection: hits, their analogues and other compounds. The true share with any hit is near 9.9%. Unless noted, the call rests on the fitted dose curve; in most records, active means well fitted curve in the direction sought with a large enough effect; inconclusive means small, poorly fitted or top-dose-only effect, or another doubt; inactive means no such curve, though single readings can be large; an effect the other way counts as inactive or inconclusive.

SMILES	MCF10A rerep	SW480 rereplic	KB-V1 cytotox	IL1B secr inh	KB-3-1 cytotox
COc1ccc2nc3n(c(=O)c2c1)-c1cc2ccccc2cc1C(=O)NC3Cc1ccccc1 (stereo unspecified)	/	/	?	.	12µM
Cc1ccc(S(=O)(=O)N2CCc3ccccc3CC2)cc1	?	.	?	-85.4	?
Cc1ccccc1Nc1nc(Nc2ccccc2C)nc(SC2=NCCS2)n1	.	.	16.4µM	?	.
Cc1ccc(CNC(=O)c2ccc3c(c2)NC(=O)C(N2CCOCC2)S3)cc1 (stereo unspecified)	.	.	.	-77.1	.
COC(=O)c1c(NC(=O)COC(=O)Cn2cnc3ccccc32)sc2c1CCCC2	.	.	.	.	?
CC(=O)Nc1sc2c(c1C#N)CCC2	.	.	.	.	.
COc1cc2nc(=S)n3[nH]c(CCn4nc(C)cc4C)nc3c2cc1OC	.	13µM	?	.	?
O=C1C(Cc2c[nH]c3ccccc23)NC(=S)N1C1CCCCC1 (stereo unspecified)	.	.	?	.	.
COc1ccc(OCC(=O)N2CCN(C(=O)c3ccc(F)cc3)CC2)cc1	.	.	.	.	.
Cc1ccc(O)c(C(=O)/C=C/c2ccc3c(c2)OCCCO3)c1	13µM	?	.	-105	.
Cc1cc(S(=O)(=O)Nc2ccc(O)c(Sc3nc4ccccc4s3)c2)ccc1Cl	/	/	18µM	/	?
CCN(CC)CCOc1ccc(/C(=C(\Cl)c2ccccc2)c2ccccc2)cc1	5.17µM	.	.	.	?
CCCN(C(=O)C1CCN(S(=O)(=O)c2ccc(OC)c(OC)c2)CC1)C1CCS(=O)(=O)C1 (stereo unspecified)	.	.	.	.	.
C=Cc1ccc(Cn2c(C)c(CNCCc3ccc(OCC)cc3)c(C(=O)O)c2C)cc1	/	/	.	/	.
O=C(CCN1CCC2CCC(C2)C1)c1ccccc1 (stereo unspecified)	?	?	.	.	.
CC1CCCCN1C(=O)CSc1ccc(-c2ccc(F)cc2)nn1 (stereo unspecified)	.	.	12µM	.	.
CCOc1ccc(C(=O)NCc2ccc3c(c2)OCO3)cc1OCC	.	.	.	?	.
CCOc1ccc(S(=O)(=O)N(C)CC(=O)NCc2ccccn2)cc1Cl	.	.	.	.	.
COc1ccccc1NC(=O)c1ccc(Br)c(S(=O)(=O)N2CCCC2)c1	?	?	?	.	.
Cc1cc(C)c2nc(NNC(=O)c3ccc(S(=O)(=O)N4CCc5ccccc5C4)cc3)sc2c1	?	12µM	.	.	?
Cc1nc2nc(CNC(=O)OC(C)(C)C)nn2c(C)c1CCC(=O)NCc1ccccc1Cl	/	/	?	/	.
CN(Cc1ccccc1)S(=O)(=O)c1cccc2cccnc12	.	.	20.6µM	.	.
Cc1ccc(S(=O)(=O)N2CCN(C(C)C(=O)Nc3ccccc3-c3ccccc3)CC2)cc1 (stereo unspecified)	.	.	3.7µM	.	.
CC1(C)Oc2c(ccc(O)c2CN2CCOCC2)C2=C1CCCC2	.	.	18.4µM	.	.
CC(C)C(NS(=O)(=O)c1ccc2c(c1)oc(=O)n2C)C(=O)NCCc1ccc(Cl)cc1 (stereo unspecified)	/	/	.	/	.
SMILES	MCF10A rerep	SW480 rereplic	KB-V1 cytotox	IL1B secr inh	KB-3-1 cytotox
CCN1C(=O)C(CC(=O)Nc2ccc(OC)cc2)N(CCc2ccc(F)cc2)C1=S (stereo unspecified)	?	.	.	-63.7	?
CCc1nc2c(OCCC3CCCCC3)cccn2c1N(C)C(=O)c1ccc(OC)cc1	/	/	?	-56	?
COc1ccc(CCNC(=O)c2cc([N+](=O)[O-])ccc2N2CCOCC2)cc1	?	?	?	.	.
Oc1ccc(Cl)c(CN2CCN(c3ncc(Cc4ccccc4)cn3)CC2)c1	/	/	16µM	.	?
O=C(COc1ccc(-c2ccccc2)cc1)N1CCN(S(=O)(=O)Cc2ccccc2)CC1	.	?	4.61µM	.	3.66µM
COCCN1C(=O)C(=O)/C(=C(/O)c2ccc(S(=O)(=O)N3CCOCC3)cc2)C1c1cccc([N+](=O)[O-])c1 (stereo unspecified)	.	.	?	.	.
CCc1ccc(NC(=O)C(=O)NCC(c2ccc3c(c2)OCO3)N2CCOCC2)cc1 (stereo unspecified)	/	/	.	/	.
Cc1c(C(=O)N(Cc2ccccc2)C2CCS(=O)(=O)C2)oc2ccccc12 (stereo unspecified)	.	.	.	.	.
O=S(=O)(c1ccc(Cl)s1)N1CCN(c2ncccn2)CC1	18µM	.	.	.	.
O=C(N/N=C\c1ccc(COc2ccc([N+](=O)[O-])cc2)o1)c1cccc(Cl)c1	.	.	.	.	.
Cc1cc(C)cc(NC(=O)C2CCN(c3nc4ccccc4nc3C(F)(F)F)CC2)c1	/	/	.	/	.
C[C@]12c3[nH]c4ccc(Cl)cc4c3CCN1C(=O)[C@@H](CC(=O)NCc1ccco1)C[C@@H]2C(=O)N1CCCCC1	.	.	.	-55	.
COc1cc2c(cc1N)-c1ccc(N)cc1C2=O	/	/	.	-64	.
Cc1cc(C)nc(N/N=C/C2=C(N3CCOCC3)C(=C\c3ccc(Cl)cc3)/CC2)n1	?	?	.	.	?
C1=Cc2ccccc2/C1=C/c1ccc(/C=C2\C=Cc3ccccc32)cc1	/	/	.	/	.
COc1ccc(CNC(=O)CCn2c(=O)oc3ccccc32)cc1	.	.	.	.	.
CCOc1ccccc1N1CCN(C(=O)c2cc3c(C)cc(C)cc3[nH]2)CC1	?	21µM	23µM	?	18µM
CC(C)n1cc(CN2CCCC(C(=O)Nc3cccc(-c4cc5ccccc5[nH]4)c3)C2)cn1 (stereo unspecified)	16.4µM	?	?	-63.5	?
COc1ccc(/C=C2\CCc3ccccc3C2=O)cc1Cn1nc(C)cc1C	?	?	18µM	-51	?
CCn1c(CC(=O)Nc2ccccc2Cl)nnc1SCC(=O)NC1CCCC1	.	.	.	.	.
CCOC(=O)C1=C(CSc2nc3c(cc2C#N)CN(C)CC3)OC(N)=C(C#N)C1c1ccc(Cl)cc1 (stereo unspecified)	26µM	?	.	.	.
O=C(Nc1ccc(OCc2ccccc2)cc1)c1cccs1	.	.	.	.	.
COc1ccc(C(=O)NCC(=O)OCCOc2ccc(Cl)cc2)cc1OC	.	.	/	-55.9	/
O=[N+]([O-])c1ccc(-c2nc(NCc3ccccc3)c3ccccc3n2)cc1	?	.	.	.	.
C=CCOc1ccc2nc(NC(=O)OC)[nH]c2c1	1.5µM	1.3µM	1.2µM	.	0.65µM
CCn1cc(C(=O)Nc2ccc(C(C)C)cc2)c2cc(OC)c(OC)cc2c1=O	/	/	?	/	.
Cc1ccc(-c2nc(CCN3C(=O)c4ccccc4C3=O)cs2)cc1	?	.	13µM	.	.
S=C1SCN(Cc2cccnc2)CN1Cc1cccnc1	13µM	?	?	/	?
